Unmarked numbers belong to inactive results. Active and inactive are the calls of the source. Rule as the data show it, unless noted: active = inhibition above about 30%; inactive = the rest.

The target of experiment [1] is Nuclear receptor coactivator 3 (Homo sapiens) (UniProt Q9Y6Q9). Put plainly: SRC3 coactivator transcriptional activity inhibitors, confirmation, cell-based, luminescence, quadruplicate (AID 588792;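 active = mean inhibition over 43.08%, the solvent-only control mean plus 3 SD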;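 also: 0% = DMSO treated cells and 100% = gossypol at 36 µM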). The following applies: HEK293 GAL4-SRC3 luciferase reporter, at 3.6 µM, hits give high values. For orientation: In a reporter assay the amount or activity of a reporter protein is the signal.
Chain of Nuclear receptor coactivator 3 (Homo sapiens) (Q9Y6Q9 whole entry, looked up, the tested form may be a part): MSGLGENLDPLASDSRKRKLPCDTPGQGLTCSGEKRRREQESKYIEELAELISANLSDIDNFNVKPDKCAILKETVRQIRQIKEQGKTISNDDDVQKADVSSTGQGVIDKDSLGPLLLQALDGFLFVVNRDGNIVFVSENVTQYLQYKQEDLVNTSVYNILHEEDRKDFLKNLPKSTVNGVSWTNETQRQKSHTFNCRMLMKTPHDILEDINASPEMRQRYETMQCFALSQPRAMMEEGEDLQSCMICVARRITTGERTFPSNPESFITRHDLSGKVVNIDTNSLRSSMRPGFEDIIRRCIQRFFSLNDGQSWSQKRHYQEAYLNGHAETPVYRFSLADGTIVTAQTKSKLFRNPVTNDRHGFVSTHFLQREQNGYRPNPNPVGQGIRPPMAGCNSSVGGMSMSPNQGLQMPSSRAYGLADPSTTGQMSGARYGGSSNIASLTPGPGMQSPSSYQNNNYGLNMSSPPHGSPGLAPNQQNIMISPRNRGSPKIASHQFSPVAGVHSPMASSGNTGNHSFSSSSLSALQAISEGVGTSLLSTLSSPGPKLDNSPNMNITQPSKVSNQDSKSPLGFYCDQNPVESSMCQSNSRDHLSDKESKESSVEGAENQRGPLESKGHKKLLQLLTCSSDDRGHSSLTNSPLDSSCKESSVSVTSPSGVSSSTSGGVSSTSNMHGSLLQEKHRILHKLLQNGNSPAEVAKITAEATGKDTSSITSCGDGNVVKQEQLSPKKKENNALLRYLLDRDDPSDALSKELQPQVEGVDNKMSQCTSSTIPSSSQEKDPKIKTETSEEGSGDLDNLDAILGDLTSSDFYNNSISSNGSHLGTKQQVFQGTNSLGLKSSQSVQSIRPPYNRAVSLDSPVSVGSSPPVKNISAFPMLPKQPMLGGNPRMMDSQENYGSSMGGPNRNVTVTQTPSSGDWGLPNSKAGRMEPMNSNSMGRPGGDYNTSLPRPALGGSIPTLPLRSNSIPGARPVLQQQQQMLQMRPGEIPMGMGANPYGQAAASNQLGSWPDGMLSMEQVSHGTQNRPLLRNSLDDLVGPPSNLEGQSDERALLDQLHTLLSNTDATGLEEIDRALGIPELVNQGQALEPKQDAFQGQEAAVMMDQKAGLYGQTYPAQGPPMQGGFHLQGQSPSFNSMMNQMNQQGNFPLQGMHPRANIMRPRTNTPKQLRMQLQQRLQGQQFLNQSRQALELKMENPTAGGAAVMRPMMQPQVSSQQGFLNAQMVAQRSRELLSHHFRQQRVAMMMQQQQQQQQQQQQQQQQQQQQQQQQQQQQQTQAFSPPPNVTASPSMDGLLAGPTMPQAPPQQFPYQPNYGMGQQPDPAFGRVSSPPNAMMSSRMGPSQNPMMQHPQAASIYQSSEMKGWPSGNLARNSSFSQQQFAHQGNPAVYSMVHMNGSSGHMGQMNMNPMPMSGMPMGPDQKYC

Experiment [2] deals with transactivating tegument protein VP16 (Human herpesvirus 1), Gal4-VP16 luciferase reporter. Put plainly: VP16 transactivation inhibitors, counter-screen for SRC3 inhibitor project, cell-based, luminescence, high throughput (AID 588794). The following applies: mammalian cells, VP16-driven luciferase reporter luminescence; at 3.6 µM; hits give high values. On the technique in general: Counterscreens check selectivity or assay interference.

In the case of `CCOC(=O)C1=C(C)N[C@@]2(O)c3ccccc3C(=O)[C@@]12O`, the inhibition in experiment [1] was 2.93%; in experiment [2], -4.31%.

Take `O=C(COc1ccccc1[N+](=O)[O-])Nc1ccc(N2CCN(C(=O)c3cccs3)CC2)cc1`: the inhibition in experiment [1] is -7.09%; in experiment [2] it was 7.15%.

On to `CC1(C)C2CCC(C2)C1C/C=N/NC(N)=S` (centres undefined), for which the values for the inhibition in experiment [1] and in experiment [2] were 17.5% and 13.4%, respectively.

`O=C1N=C(N2CCN(c3ccccc3)CC2)S/C1=C\c1cn[nH]c1-c1ccccc1`: the inhibition was 8.51% in experiment [1] and 2.8% in experiment [2].

With `CCOc1ccc(/C=N/OCC(=O)NCc2ccc3c(c2)OCO3)cc1OC`, the inhibition is -12.6% in experiment [1] and -5.41% in experiment [2].

As to `COCC(C)n1c(SCC(=O)NC(=O)Cc2ccccc2)nc2ccccc2c1=O` (centres undefined), the inhibition in experiment [1] was 19.1%; in experiment [2], -4.14%.

`C=CCc1cc(C(=O)N2CCCCC2)ccc1O`: the inhibition in experiment [1] is 14.5%; in experiment [2], 19.9%.

On to `CN1OC[C@@H]2CN(C(=O)c3ccc(-c4ccccc4)cc3)[C@H](c3ccc(-c4cccc(F)c4)cc3)C[C@@H]21`, for which the inhibition in experiment [1] was -6.51%; in experiment [2], 18.4%.

Regarding `Cn1nc(C(F)(F)F)c(-c2ccccc2)c1NC(=O)c1cccnc1`, the inhibition was 18.6% in experiment [1] and 11.4% in experiment [2].

Regarding `CN1CCN(S(=O)(=O)c2cccc(C(=O)N(C)CC(=O)Nc3ccc(Cl)c(Cl)c3)c2)CC1`, the inhibition in experiment [1] is 21%; in experiment [2], 17.9%.

Take `Cc1ccc(-n2c(-c3ccccc3)c[n+]3c2CCC3)cc1`: the inhibition in experiment [1] is 14.4%; in experiment [2], 30.6% (active).

`COc1ccc(-n2c(-c3ccc(Br)cc3)c[n+]3c2SC(C)C3)cc1` (centres undefined): the inhibition is 12.5% in experiment [1] and 23.3% in experiment [2].

On to `C=CCc1cccc(/C=N/NC(=O)C[n+]2ccccc2)c1O`, for which the inhibition in experiment [1] was 24.3%; in experiment [2] it was 12.3%.

On to `Cc1ncoc1C(=O)NC1CCCc2c1cnn2-c1ccc(C(C)(C)C)cc1` (centres undefined), for which the results for the inhibition in experiment [1] and in experiment [2] were -0.26% and 41.8% (active), respectively.

With `CN(C)c1cc[n+](CC(=O)Nc2ccc(Oc3ccccc3)cc2)cc1`, the values for the inhibition in experiment [1] and in experiment [2] were 15.7% and 20.2%, respectively.

For the compound `COc1ccc(C(CNC(=O)C(C)(C)Oc2ccc(Cl)cc2)N2CCCCC2)cc1` (centres undefined), the inhibition in experiment [1] is 11.2%; in experiment [2] it was 2.63%.

As to `Cc1cc(C)nc(/N=C(\N)Nc2ccccc2-c2ccccc2)n1`, the inhibition in experiment [1] was -12%; in experiment [2], 13.4%.

With `COc1cccc(NC(=O)CN(C)C(=O)/C=C/c2cn(-c3ccccc3)nc2-c2ccc(OC)c(OC)c2)c1`, the inhibition in experiment [1] is 1.39%; in experiment [2] it was -9.23%.

For the compound `CC(C(=O)N1c2ccccc2Sc2ccccc21)n1nnc(-c2cccs2)n1` (centres undefined), the values for the inhibition in experiment [1] and in experiment [2] were 2.33% and 6.84%, respectively.

`COc1ccc(OC)c(Nc2nc(N)nc(CCl)n2)c1`: the inhibition in experiment [1] was 15.4%; in experiment [2], 4.74%.

Consider `O=C(NCc1cccs1)C1CCN(S(=O)(=O)c2ccccc2F)CC1`, for which the inhibition in experiment [1] is 0.65%; in experiment [2], -0.48%.

With `CN(C)S(=O)(=O)c1cccc(-c2nn(-c3ccccc3)cc2/C=C(\C#N)c2nc3ccccc3[nH]2)c1`, the inhibition in experiment [1] was 1.73%; in experiment [2] it was -4.19%.

On to `CCOC(=O)N1CCC(NC(=O)C2CCCN(Cc3nc(-c4ccc(CC)cc4)oc3C)C2)CC1` (centres undefined), for which the inhibition is 18.7% in experiment [1] and 33.9% (active) in experiment [2].

For `O=C(NC(=S)Nc1cccc2cnccc12)c1ccccc1`, the inhibition in experiment [1] is 51.4% (active); in experiment [2], 44.1% (active).

In the case of `Cc1cccc(Oc2sc(C(=O)c3ccccc3)c(N)c2C#N)c1`, the inhibition in experiment [1] is 34.8%; in experiment [2], 5.81%.

Turning to `CCOC(=O)c1c(C)[nH]c2c1-c1ccccc1C(=O)C2=O`, the inhibition in experiment [1] is 95.1% (active); in experiment [2], 91.5% (active).

`CSCc1cc(N(C)c2ccccc2)nc(-c2ccccn2)n1`: the inhibition was -19.7% in experiment [1] and -1.49% in experiment [2].

For `CCn1c(Cc2ccccc2)nnc1SCC(=O)Nc1ccc(N2CCOCC2)c(Cl)c1`, the inhibition in experiment [1] was -0.44%; in experiment [2], -2.29%.

With `Cn1nc(CC(=O)Nc2ccc3c(c2)OCCO3)c2ccccc2c1=O`, the inhibition in experiment [1] was 9.58%; in experiment [2] it was 34% (active).

With `O=C(Nc1ncc(Cc2ccc(C(F)(F)F)cc2)s1)c1ccc(-c2cccc([N+](=O)[O-])c2)o1`, the inhibition is 0.3% in experiment [1] and 44.4% (active) in experiment [2].

As for `C/C(=N\NC(=O)COc1ccccc1-c1ccccc1)c1ccc(O)cc1O`, the values for the inhibition in experiment [1] and in experiment [2] were 8.45% and 10.5%, respectively.

With `CC(C)c1ccc(NC(=O)C2CCCN(S(=O)(=O)c3cccnc3)C2)cc1` (centres undefined), the inhibition in experiment [1] is -12.3%; in experiment [2], 4.41%.

Turning to `Cc1cccc(OC(=O)NCCOC(=O)N(O)c2ccc(Cl)cc2)c1`, the inhibition in experiment [1] was 4.94%; in experiment [2], -5.77%.

As for `CCN(CC)CCOc1c(Br)ccc2c1sc1nc3n(c(=O)c12)CCC3`, the inhibition in experiment [1] was -18.1%; in experiment [2] it was 2.47%.

For the compound `Cc1cc(SCC(=O)N/N=C/c2ccc(O)cc2O)c(C)cc1Br`, the inhibition in experiment [1] was 20.6%; in experiment [2], 23.2%.

For `O=C(Nc1cccc2ccccc12)OC1C=CS(=O)(=O)C1` (centres undefined), the inhibition in experiment [1] is 25.6%; in experiment [2], 15.6%.

As for `CC(=O)c1ccc(Nc2c3c(nc4ccccc24)CCCC3)cc1`, the results for the inhibition in experiment [1] and in experiment [2] were 32.7% and -3.62%, respectively.

Turning to `COc1ccc([N+](=O)[O-])cc1NC(=O)Nc1cccc(Cl)c1`, the results for the inhibition in experiment [1] and in experiment [2] were 19.4% and 15.4%, respectively.

`COc1cccc(-c2csc3ncnc(Sc4nnnn4C)c23)c1`: the results for the inhibition in experiment [1] and in experiment [2] were 5.54% and 21.9%, respectively.

Regarding `Cc1ccc(NC(=O)c2cccc(S(=O)(=O)NCc3ccccc3)c2)nc1`, the inhibition in experiment [1] is -3.03%; in experiment [2] it was 6.44%.

With `Nc1ccccc1-c1ccc([N+](=O)[O-])cc1`, the inhibition in experiment [1] was 5.58%; in experiment [2], 33.1% (active).

Turning to `O=C(NC1CCCC1)C(c1ccncc1)N(Cc1ccccc1)C(=O)Cc1cccs1` (centres undefined), the results for the inhibition in experiment [1] and in experiment [2] were 2.62% and -0.83%, respectively.

As to `Cc1cccc(Nc2ncnc(N)c2[N+](=O)[O-])n1`, the inhibition in experiment [1] is 24.9%; in experiment [2], 4.32%.

For `CCc1cccc(CC)c1NC(=O)CSc1nc2ccc(N3C(=O)C4C(C3=O)[C@H]3C=C[C@@H]4C3)cc2s1` (some centres undefined), the figures for the inhibition in experiment [1] and in experiment [2] were 1.87% and 10.2%, respectively.

As for `Cc1ccc(NC(=O)C2c3ccccc3-c3ccccc32)cc1`, the inhibition in experiment [1] was 9.64%; in experiment [2], 6.56%.

As for `O=C(CCl)NC1CCCc2ccccc21` (centres undefined), the inhibition was 1.81% in experiment [1] and -5.4% in experiment [2].

`O=C(Nc1nc(-c2ccc3c(c2)OCCO3)cs1)c1ccc(S(=O)(=O)N2CCCCC2)cc1`: the inhibition was -0.44% in experiment [1] and 32.6% (active) in experiment [2].

For the compound `CCCCCCCOC(=O)C[N+](C)(C)CCOC1CC2CCC1(C)C2(C)C` (centres undefined), the inhibition in experiment [1] is -17.6%; in experiment [2] it was 9.62%.

As for `CCCOc1cccc(C(=O)Nc2cc(NC(=O)c3ccco3)ccc2OC)c1`, the inhibition in experiment [1] was 10.8%; in experiment [2], 2.92%.

For `CN(Cc1cccc(F)c1)C(=O)C1CC(=O)N(Cc2ccco2)C1` (centres undefined), the figures for the inhibition in experiment [1] and in experiment [2] were -0.39% and -6.54%, respectively.

As to `CCCCCCC(=O)NNC(=O)CC(=O)Nc1ccccc1C(=O)O`, the inhibition in experiment [1] is 4.52%; in experiment [2], -10.2%.

For the compound `O=C1c2ccc3c4c(ccc(c24)C(=O)N1c1cccc(O)c1)C(=O)N(c1cccc(O)c1)C3=O`, the inhibition in experiment [1] was 30.3%; in experiment [2], 31% (active).

By inhibition is commonly meant the drop in the measured response relative to a control, in per cent.

Source of the values: PubChem BioAssay.
